Screening results (PubChem)
The list is not random: actives were taken first. Their share in the collection is about 12%.
NS1 inh: influenza NS1 inhibition. actives 0.4% (n = 270,000). AID 2326. Potency, µM (doses to about 46.1 µM), for inactives: at the highest dose activity, positive = more growth; calls by dose curve; note: actives are rising curves; nearly all actives have a fitted effect of over 50% in size
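Recovery from NS1-induced slow growth read by OD600 in budding yeast switched to galactose assay medium (pH 6.0, -URA) at 1:100 dilution. Compound 23 nl per well; the matching strain lacking NS1 serves as control.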
AMA1 RON2 block: disrupts binding of P. falciparum AMA1 to RON2 | Potency, µM (highest dose often 58.2 µM), without a hit: at the highest dose activity change, negative = inhibition, usual class: inhibitors | AlphaScreen AMA1-biotinylated RON2 peptide binding | AID 720542 | actives 0.2% (n = 360,000);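 note: 0% = vehicle wells and -100% = peptide control; nearly all actives have a fitted effect of over 45% in size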
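AMA1 (3D7) with his tag at 25 nM final met compounds first, then biotinylated RON2 peptide at 25 nM; detection used donor plus acceptor beads, 10 µg/mL apiece, read by AlphaScreen after 30 min at room temperature.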
Pf growth 48h: P. falciparum growth inhibition at 48 hours (one generation); P. falciparum luciferase growth in erythrocytes, 48 h; Potency, µM (doses to about 28.7 µM), for inactives: at the top dose activity change, negative = inhibition, usual class: inhibitors; actives 5.9% (n = 310,000); note: % is set by controls: 0 for no effect and ±100 for the full control effect
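Luciferase-expressing parasites in RBCs, 2% Hct / 0.1% parasitemia final; RPMI 1640 + 0.5% Albumax; 37 C, 5% CO2, one generation; luminescence read-out, lower signal = inhibition.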
Pf growth 96h: P. falciparum growth inhibition at 96 hours; Potency, µM (series often up to 28.7 µM), inactives show at the highest dose activity change, negative = inhibition, most hits filed as inhibitors; AID 504834; P. falciparum luciferase reporter growth, 96 h; actives 6.9% (n = 320,000); note: % is set by controls: 0 for no effect and ±100 for the full control effect
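Two-generation exposure (96 h) targets delayed-death phenotype. Reporter parasites carrying integrated firefly luciferase, in red cells at 2% hematocrit and 0.05% parasitemia final, kept at 37 C, 5% CO2; luminescence loss indicates inhibition.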
HCV inhibitor: HCV inhibition; Huh7.5.1 HCVcc-Cre infection, luciferase reporter, 44 h; Potency, µM (doses to about 41.8 µM), for inactives: at the top dose activity change, negative = inhibition, most hits filed as inhibitors; actives 3.4% (n = 340,000); note: % is set by controls: 0 for no effect and ±100 for the full control effect
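Cells (1,000/well) were plated 4 h before compound, then infected with HCVcc-Cre virus (~0.5 moi). After 44 h further culture, infection was read as luciferase luminescence following a 15 min substrate incubation at room temperature.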
SARS PLpro yeast: SARS-CoV PLP inhibition in yeast; S. cerevisiae expressing SARS-CoV PLpro, growth rescue; Potency, µM (titrated, usually from 32.9 µM), inactives show top-dose activity, positive = growth rescue, hits mostly activators; actives 0.19% (n = 330,000); AID 485353; calls by dose curve; note: 0% is about no effect; nearly all actives have a fitted effect of over 55% in size
* marks the source's active call; other numbers are inactive results; ? = inconclusive; / = no result given; ! = a repeat was not active; [ ] = remark or other dose. Unless noted, calls come from the whole dose curve; as a rule, active = well fitted curve in the direction sought with a large enough effect; inconclusive = small, poorly fitted or top-dose-only effect, or another doubt; inactive = no such curve, though single readings can be large; an effect the other way counts as inactive or inconclusive. Potency is the fitted concentration of half-maximal effect.

SMILES	NS1 inh	AMA1 RON2 block	Pf growth 48h	Pf growth 96h	HCV inhibitor	SARS PLpro yeast
C[C@H](CO)N1C[C@H](C)[C@@H](CN(C)C(=O)Nc2ccc3c(c2)OCO3)Oc2ccc(NC(=O)Nc3ccc4c(c3)OCO4)cc2C1=O	/	-15%	/	/	-19%	-4%
CN(Cc1ccccc1)C(=O)c1ccc([N+](=O)[O-])o1	-30%	50%	9.3µM*	26%	?	-68%
CCCn1cc(C(=O)N(C)C2CCCN(Cc3ccccc3F)C2)c(C)n1 (stereo unspecified)	-8%	7%	-13%	-21%	8%	5%
O=C(CN(c1cccc([N+](=O)[O-])c1)S(=O)(=O)c1ccccc1)NCc1cccnc1	3%	-5%	5%	?	-11%	-2%
Cc1c(OCC(=O)NCCCN2CCCC2=O)ccc2c3c(c(=O)oc12)CCCC3	-8%	4%	?	19µM*	7%	3%
COc1cccc(OCCN2CCN(c3ncnc4c3cnn4-c3ccccc3)CC2)c1	-13%	-8%	12µM*	9.3µM*	7.1µM*	1%
Cc1ccc(C(=O)NS(=O)(=O)c2ccccc2)cc1	-5%	-10%	-3%	10%	3.2µM*	0%
COc1ccc(-c2csc(Nc3cccc(C)n3)n2)cc1	2%	-6%	146%	?	?	-4%
CS(=O)(=O)c1ccc2nc(NC(=O)CCNC(=O)c3ccccc3Cl)sc2c1	/	3%	10µM*	-104%	-4%	-2%
O=C(CCn1c(=O)oc2ccccc21)Nc1ccc(N2CCOCC2)cc1	9%	5%	-13%	13%	6%	0%
ClC(Cl)c1nnc(-c2ccccc2)c(-c2c[nH]c3ccccc23)n1	-18%	-7%	?	9.3µM*	?	-2%
COc1ccc(C2(O)CC3CCC(C2)N3c2cc(C)nc(-c3ccccc3)n2)cc1 (stereo unspecified)	-33%	-12%	12µM*	/	?	-16%
C/C(=N\NC(=O)c1cc(Br)ccc1O)c1ccccn1	-38%	80%	?	?	4%	5%
COc1cc2c(cc1OC)-c1c(OC)c(OC)cc3c1[C@H](C2)N(C)CC3	-3%	-6%	?	3.7µM*	-26%	1%
ClCc1nnc(-c2ccccc2)o1	4%	9%	2.9µM*	16%	?	-2%
Cc1ccc(C(=O)Oc2cc(N)n(S(=O)(=O)c3ccc(C)cc3)n2)cc1	/	4%	-3%	41%	4%	-4%
O=C(c1ccc2oc(CCc3ccccc3)nc2c1)N1CC[C@H](O)C1	-4%	2%	147%	7.4µM*	23%	-1%
Cn1c(NCc2ccco2)nc2c1c(=O)n(Cc1ccc(Cl)cc1)c(=O)n2C	-48%	29%	9.3µM*	76%	?	-3%
Cc1ccc(C)[n+](CC(=O)c2ccc(-c3ccccc3)cc2)c1	1%	-16%	9.3µM*	-6%	-21%	-1%
CC(C)Oc1cc(O)c2c(c1)OCC=C2CCC(=O)O	-11%	/	/	/	/	/
O=C(CN1CCN(C(c2ccccc2)c2ccccc2)CC1)N1CCN(c2ccccc2)CC1	-1%	-18%	12µM*	?	?	0%
Cc1ccc(OCc2cnc(Cl)s2)c(C)c1	0%	57%	22%	-2%	10%	0%
O=C1C(Cc2ccccc2)Nc2ncnc(N3CCOCC3)c2N1Cc1ccc(Br)cc1 (stereo unspecified)	/	-7%	13µM*	?	?	2%
OCC[C@@H]1C[C@H](O)[C@@H](O)[C@@]2(OCCCc3cc(C(F)(F)F)ccc32)O1	/	-7%	/	/	/	/
CC(C)N1CN(c2ccccc2)C(=S)N(c2ccccc2)C1	5%	-15%	18%	-1%	-11%	0%
Cc1ccsc1C(=O)Nc1cc(Cl)ccc1-n1cncn1	/	11%	/	/	7.1µM*	/
